Data: PubChem BioAssay AID1159580 (chemical genetic matrix, 2015)
The campaign covered roughly 5,500 compounds. About 2,000 (36%) were called active. About 18% were inconclusive and are not listed. No stated cut-off is given here; in the data, active means normalized growth mostly below about 0.91 (no sharp cut-off); inconclusive means no clear call, values can overlap the other calls; inactive means mostly above about 0.92. The list shows a part of the results.

Assay: chemical genetic growth profiling, strain panel (AID 1159580);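 further: tested at 20 µM; growth read once vehicle control cultures reached saturation at 30 °C; 1 = growth at the plate median or of vehicle wells; lower values mean less growth of the strain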
Conditions: S. cerevisiae deletion strains, growth OD
[1] = locus YAL013W, strain DEP1, active compounds read low
[2] = locus YAL040C, strain CLN3, active compounds read low
[3] = locus YDR363W, strain ESC2, active compounds read low
[4] = locus YER002W, strain NOP16, active compounds read low
[5] = locus YGR078C, strain PAC10, active compounds read low
[6] = locus YMR263W, strain SAP30, active compounds read low
[7] = locus YNL175C, strain NOP13, active compounds read low
[8] = locus YNL197C, strain WHI3, active compounds read low
[9] = locus YNL224C, strain SQS1, active compounds read low
[10] = locus YNL322C, strain KRE1, active compounds read low
[11] = locus YOR083W, strain WHI5 (second series), active compounds read low
[12] = locus YPL055C, strain LGE1, active compounds read low
[13] = locus YNL153C, strain GIM3, active compounds read low
[14] = locus YAR019C, strain CDC15, active compounds read low
[15] = locus YBL105C, strain PKC1, active compounds read low
[16] = locus YBR135W, strain CKS1, active compounds read low
[17] = locus YBR136W, strain MEC1, active compounds read low
[18] = locus YBR160W, strain CDC28, active compounds read low
[19] = locus YDL017W, strain CDC7, active compounds read low
[20] = locus YDL028C, strain MPS1, active compounds read low
[21] = locus YDL101C, strain DUN1, active compounds read low
[22] = locus YDL108W, strain KIN28, active compounds read low
[23] = locus YDL132W, strain cdc53, active compounds read low
[24] = locus YDL214C, strain PRR2, active compounds read low
[25] = locus YDR052C, strain DBF4, active compounds read low
[26] = locus YDR054C, strain cdc34, active compounds read low
[27] = locus YDR226W, strain ADK1, active compounds read low
[28] = locus YDR477W, strain SNF1, active compounds read low
[29] = locus YER123W, strain YCK3, active compounds read low
[30] = locus YER133W, strain GLC7, active compounds read low
[31] = locus YFL009W, strain cdc4, active compounds read low
[32] = locus YFL029C, strain CAK1, active compounds read low
[33] = locus YFR003C, strain YPI1, active compounds read low
[34] = locus YFR019W, strain FAB1, active compounds read low
[35] = locus YFR028C, strain CDC14, active compounds read low
[36] = locus YGR040W, strain KSS1, active compounds read low
[37] = locus YGR052W, strain FMP48, active compounds read low
[38] = locus YGR092W, strain DBF2, active compounds read low
[39] = locus YHR030C, strain SLT2, active compounds read low
[40] = locus YHR079C, strain IRE1, active compounds read low
[41] = locus YHR082C, strain KSP1, active compounds read low
[42] = locus YHR205W, strain SCH9, active compounds read low
[43] = locus YIL147C, strain SLN1, active compounds read low
[44] = locus YJL095W, strain BCK1, active compounds read low
[45] = locus YJL128C, strain PBS2, active compounds read low
[46] = locus YJL157C, strain FAR1, active compounds read low
[47] = locus YJR016C, strain ILV3, active compounds read low
[48] = locus YJR066W, strain TOR1 (second series), active compounds read low
[49] = locus YJR066W, strain TOR1, active compounds read low
[50] = locus YKL048C, strain ELM1, active compounds read low
[51] = locus YKL067W, strain YNK1, active compounds read low
[52] = locus YKL101W, strain HSL1, active compounds read low
[53] = locus YKL193C, strain SDS22, active compounds read low
[54] = locus YKL203C, strain TOR2, active compounds read low
[55] = locus YLR113W, strain HOG1, active compounds read low
[56] = locus YLR133W, strain CKI1, active compounds read low
[57] = locus YLR403W, strain SFP1, active compounds read low
[58] = locus YML070W, strain DAK1, active compounds read low
[59] = locus YMR001C, strain CDC5, active compounds read low
[60] = locus YMR205C, strain PFK2 (second series), active compounds read low
[61] = locus YMR277W, strain FCP1, active compounds read low
[62] = locus YNL006W, strain LST8, active compounds read low
[63] = locus YNL020C, strain ARK1, active compounds read low
[64] = locus YNL161W, strain CBK1, active compounds read low
[65] = locus YNL183C, strain NPR1, active compounds read low
[66] = locus YNL207W, strain RIO2, active compounds read low
[67] = locus YNL222W, strain SSU72, active compounds read low
[68] = locus YNL307C, strain MCK1 (second series), active compounds read low
[69] = locus YOL078W, strain AVO1, active compounds read low
[70] = locus YOL136C, strain PFK27, active compounds read low
[71] = locus YOR061W, strain CKA2, active compounds read low
[72] = locus YOR119C, strain RIO1, active compounds read low
[73] = locus YOR231W, strain MKK1, active compounds read low
[74] = locus YOR329C, strain SCD5, active compounds read low
[75] = locus YPL031C, strain PHO85, active compounds read low
[76] = locus YPL153C, strain RAD53, active compounds read low
[77] = locus YPL204W, strain HRR25, active compounds read low
[78] = locus YPL209C, strain IPL1, active compounds read low
[79] = locus YPL256C, strain CLN2, active compounds read low
[80] = locus YPR025C, strain CCL1, active compounds read low
[81] = locus YPR106W, strain ISR1, active compounds read low
[82] = locus YPR111W, strain DBF20, active compounds read low
[83] = strain NNK1, active compounds read low
[84] = strain TSCII, active compounds read low

Measured: normalized growth

O=C(O)CN(CCOCCOCCN(CC(=O)O)CC(=O)O)CC(=O)O
inactive: [1] 1.03 | [2] 0.99 | locus YCL061C, strain MRC1 (second series), active compounds read low 1 | [3] 1 | [4] 0.996 | [5] 1.01 | [6] 1 | [7] 0.996 | [8] 1 | [9] 0.992 | [10] 1.02 | [11] 1.01 | [12] 1.06

O=C(O)CN(CCN(CC(=O)O)CC(=O)O)CCN(CC(=O)O)CC(=O)O
active: [1] 0.278 | [3] 0.194 | [12] 0.198
inactive: [2] 1.03 | [4] 1.01 | [13] 1.16 | [7] 1.01 | [8] 1.02 | [9] 1 | [11] 1.07

N/C(=N/OC(=O)Nc1cccc(C(F)(F)F)c1)c1ccc(OC(F)(F)F)cc1
active: [29] 0.524 | [34] 0.745 | [37] 0.551 | [39] 0.21 | [40] 0.306 | [41] 0.496 | [44] 0.287 | [55] 0.361 | [65] 0.53 | [73] 0.269 | [76] 0.485 | [79] 0.456
inactive: [14] 0.983 | [15] 1 | [16] 0.979 | [17] 0.985 | [18] 0.969 | [19] 0.995 | [20] 0.972 | [21] 0.989 | [22] 0.975 | [23] 0.979 | [24] 0.895 | [25] 0.998 | [26] 0.971 | [27] 0.971 | [28] 0.822 | [30] 0.893 | [31] 0.953 | [32] 0.981 | [33] 0.994 | [35] 0.976 | [36] 0.837 | [38] 0.616 | [42] 0.882 | [43] 0.988 | [45] 0.93 | [46] 0.905 | [47] 0.988 | [48] 0.731 | [49] 0.555 | [50] 0.874 | [51] 0.883 | [52] 0.743 | [53] 0.985 | [54] 0.895 | [56] 0.887 | [57] 0.914 | [58] 0.716 | [59] 0.983 | [60] 0.906 | [61] 0.97 | [62] 0.977 | [63] 0.794 | [64] 0.996 | [66] 0.995 | [67] 0.973 | [68] 0.814 | [69] 0.983 | [70] 0.821 | [71] 0.883 | [72] 0.869 | [74] 0.993 | [75] 0.749 | [77] 0.684 | [78] 0.992 | [80] 0.99 | [81] 0.976 | [82] 0.946 | [83] 0.98 | [84] 0.986

O=C(Nc1ccc(OC(F)(F)F)cc1)Nc1cccc(C(=O)O)c1
inactive: [1] 1.01 | locus YBR229C, strain ROT2, active compounds read low 0.999 | locus YCL061C, strain MRC1, active compounds read low 1.01 | [21] 1.01 | locus YDL134C, strain PPH21, active compounds read low 1.04 | locus YDR150W, strain NUM1, active compounds read low 0.947 | locus YEL061C, strain CIN8, active compounds read low 1.02 | [5] 1 | [39] 1.02 | locus YHR087W, strain rtc3, active compounds read low 1.02 | locus YJL187C, strain SWE1, active compounds read low 1.01 | locus YJR043C, strain POL32, active compounds read low 0.974 | locus YJR075W, strain HOC1, active compounds read low 1.01 | locus YLR039C, strain RIC1, active compounds read low 0.995 | locus YLR058C, strain SHM2 (second series), active compounds read low 1.01 | locus YLR085C, strain ARP6, active compounds read low 1.07 | locus YLR262C, strain YPT6, active compounds read low 0.981 | locus YML094W, strain GIM5, active compounds read low 1.02 | locus YMR219W, strain ESC1, active compounds read low 1 | [6] 1.02 | locus YMR307W, strain GAS1, active compounds read low 1.08 | [13] 0.988 | locus YNL298W, strain CLA4 (second series), active compounds read low 1 | [10] 0.999 | locus YNR030W, strain Alg12, active compounds read low 1.04 | [12] 0.999 | locus YPL241C, strain CIN2, active compounds read low 1.03 | locus YPR135W, strain CTF4, active compounds read low 0.996

CC1(C)C=Cc2cc(/C(N)=N\OC(=O)Nc3cccc(C(F)(F)F)c3)ccc2O1
active: [39] 0.426 | [55] 0.832 | [79] 0.831
inactive: [14] 0.981 | [15] 0.982 | [16] 0.969 | [17] 0.972 | [18] 0.977 | [19] 0.987 | [20] 0.977 | [21] 0.988 | [22] 0.977 | [23] 0.977 | [24] 0.947 | [25] 0.989 | [26] 0.97 | [27] 0.976 | [28] 0.967 | [29] 0.866 | [30] 0.947 | [31] 0.976 | [32] 0.982 | [33] 0.984 | [34] 0.883 | [35] 0.978 | [36] 0.968 | [37] 0.99 | [38] 0.854 | [40] 0.825 | [41] 0.917 | [42] 0.912 | [43] 0.98 | [44] 0.726 | [45] 0.967 | [46] 0.96 | [47] 0.975 | [48] 0.832 | [49] 0.827 | [50] 0.934 | [51] 0.933 | [52] 0.934 | [53] 0.979 | [54] 0.991 | [56] 0.937 | [57] 0.949 | [58] 0.887 | [59] 0.98 | [60] 0.93 | [61] 0.987 | [62] 0.985 | [63] 0.924 | [64] 0.984 | [65] 0.801 | [66] 0.984 | [67] 0.981 | [68] 0.931 | [69] 0.976 | [70] 0.903 | [71] 0.945 | [72] 1.04 | [73] 0.823 | [74] 0.988 | [75] 0.935 | [76] 0.871 | [77] 0.903 | [78] 0.98 | [80] 0.978 | [81] 0.981 | [82] 0.963 | [83] 0.993 | [84] 0.979
